According to PubChem BioAssay (NCATS):
Records with an inconclusive call do not appear. The source made the active and inactive calls. Unless noted, calls follow the shape of the full dose curve.

Legend:
[1] = target: Bile acid receptor (Homo sapiens) (UniProt Q96RI1); experiment: qHTS assay for small molecule agonists of farnesoid X receptor signaling (AID 588527); settings: HEK293T FXR-UAS-bla, beta-lactamase ratio, 16 h; activation: stronger effect = higher value;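 also: series mostly up to about 77 µM; 0% = vehicle basal and 100% = reference agonist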
In short: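 Agonist-mode beta-lactamase reporter in GeneBLAzer FXR-UAS-bla HEK293T cells, titration up to 92 uM, 16 h exposure at 37 C, CCF4 fluorescence. Response scaled to DMSO (0%) and 100 uM chenodeoxycholic acid (100%), then Hill-fitted for EC50 and efficacy.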

[2] = target: Glucocorticoid receptor (Homo sapiens) (UniProt P04150); experiment: qHTS assay for small molecule agonists of glucocorticoid receptor signaling (AID 588532; active = well fitted curve in the direction sought with a large enough effect in the signal ratio, with a control signal flat; the % refers to the signal ratio;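 also: 100% = dexamethasone at 0.1 µM and 0% = DMSO only wells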); settings: HeLa MMTV-bla, beta-lactamase ratio, agonist, 18 h; activation: stronger effect = higher value, percent of dexamethasone control, DMSO zero
In short: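 MMTV-bla HeLa beta-lactamase reporter cells in 1% charcoal/dextran FBS medium, compounds up to 92 uM for 18 h at 37 C, CCF4 readout; normalized to 0.1 uM dexamethasone (100%), EC50 and efficacy from Hill fits.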

[3] = target: Peroxisome proliferator-activated receptor delta (Homo sapiens) (UniProt Q03181); experiment: qHTS assay for small molecule agonists of peroxisome proliferator-activated receptor delta signaling (AID 588534);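 also: 0% = DMSO basal wells and 100% = positive control agonist at 10 µM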
In short: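 Cells carrying a PPAR-delta beta-lactamase reporter were treated with compounds for 18 h at 37 °C in agonist mode. CCF4 fluorescence was read after 2 h; EC50 and efficacy from Hill fits.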

[4] = target: Vitamin D3 receptor (Homo sapiens) (UniProt P11473); experiment: qHTS assay for small molecule agonists of vitamin D receptor signaling (AID 588543);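 also: 0% = DMSO basal and 100% = reference agonist control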
In short: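 β-lactamase reporter, VDR-UAS-bla HEK293T, agonist mode. Cells plated 5 h at 37 °C, compound titration 16 h at 37 °C, CCF4 dye 2 h RT, ratio 460/530 nm. Hill fit → EC50, efficacy vs 50 nM 1α,25-(OH)2D3.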

[5] = qHTS assay for small molecule agonists of retinoid X receptor alpha signaling (AID 588544); settings: HEK293T RXRa-UAS-bla, beta-lactamase reporter, 18 h; 530 nm emission; also: potency is read from the fitted curve at half-maximal effect;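 as to activation: 0% = DMSO basal wells and 100% = reference agonist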
[6] = target: Retinoic acid receptor RXR-alpha (Homo sapiens) (UniProt P19793); experiment: as above
[7] = target: Thyroid hormone receptor beta (Homo sapiens) (UniProt P10828); experiment: qHTS assay for small molecule agonists of thyroid hormone receptor beta signaling (AID 588545)
In short: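 Agonist activity was read as beta-lactamase CCF4 fluorescence (405 ex, 460/530 em), scaled between DMSO (0%) and 10 nM T3 (100%), then Hill-fitted for EC50 and efficacy. HEK 293 TR-UAS-bla cells in 2% charcoal/dextran FBS medium were exposed 18 h at 37 C.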

[8] = qHTS assay for environmental chemicals that activate the Aryl hydrocarbon Receptor (AhR) signaling pathway (AID 651777; active = well fitted curve in the direction sought with a large enough effect; an effect the other way counts as inactive or inconclusive; also: % of control where 0% means no effect; nearly all actives have a fitted effect of over 15% in size); settings: 1A2-DRE human hepatoma cells, luciferase, 24 h; activation: stronger effect = higher value
In short: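 Luminescence (One-Glo, 30 min, room temperature) reports AhR-driven luciferase in stably transfected human hepatoma cells bearing DRE and CYP1A2 promoter. Cells (1,200/well) were treated with compound for 24 hr at 37 C in qHTS format.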

[9] = target: Peroxisome proliferator-activated receptor alpha (Homo sapiens) (UniProt Q07869); experiment: qHTS assay for small molecule agonists of the peroxisome proliferator-activated receptor alpha (PPARalpha) signaling pathway (AID 651778; active = well fitted curve in the direction sought with a large enough effect; an effect the other way counts as inactive or inconclusive; also: % of control where 0% means no effect); settings: PathHunter PPARalpha complementation, chemiluminescence, 6 h; max response: stronger effect = higher value
In short: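 Enzyme-fragment complementation assay in which ligand-bound PPARalpha translocates and forms an active enzyme that generates chemiluminescence. Cells were plated overnight, exposed to compound for 6 hr at 37 C, and then given detection reagent for 60 min at room temperature.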

[10] = qHTS assay for small molecule agonists of the antioxidant response element (ARE) signaling pathway measured by Nrf2-dependant transcriptional activity (AID 720636; active = well fitted curve in the direction sought with a large enough effect in the repeat runs; an effect the other way counts as inactive or inconclusive; also: % of control where 0% means no effect)
In short: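 Nrf2-dependent transcription read as ONE-Glo luciferase signal from ARE-luc HepG2 reporter cells after 16 hr compound treatment at 37 C, 5% CO2, in assay medium with 1% dialyzed FBS.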

[11] = qHTS assay for cell viability of the p53RE-bla HCT-116 cell line (AID 743292; active = well fitted curve in the direction sought with a large enough effect; an effect the other way counts as inactive or inconclusive; also: nearly all actives have a fitted effect of over 55% in size; also: potency is read from the fitted curve at half-maximal effect)
In short: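 ATP-based luminescent viability (CellTiter-Glo, 30 min RT) after 16 h compound treatment at 37 C of p53RE-bla HCT-116 cells, seeded at 4,000 cells/well and rested 5 h before dosing.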

[12] = qHTS assay for small molecule antagonists of peroxisome proliferator-activated receptor delta signaling (AID 588535; active = well fitted inhibition curve with a large enough effect in the signal ratio, with a control signal flat, not every such curve was filed as active; the % refers to the signal ratio;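 as to max response: cells co-treated with a PPAR-delta agonist as stimulator during compound exposure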); settings: HEK293T PPARd-UAS-bla, beta-lactamase FRET ratio, 18 h; 460 nm channel
In short: (§1)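 Antagonist-mode beta-lactamase reporter (GeneBLAzer PPAR-delta-UAS-bla) in HEK293T cells, 2% charcoal/dextran FBS, 4000 cells/well. Compound titrations, 18 h at 37 C; CCF4 ratio read, IC50 and efficacy from Hill fits.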

[13] = target: Peroxisome proliferator-activated receptor delta (Homo sapiens) (UniProt Q03181); experiment: as above
In short: as §1

[14] = target: Peroxisome proliferator-activated receptor gamma (Homo sapiens) (UniProt P37231); experiment: qHTS assay for small molecule agonists of peroxisome proliferator-activated receptor gamma signaling (AID 588536; active = well fitted curve in the direction sought with a large enough effect in the signal ratio, with a control signal flat, not every such curve was filed as active; the % refers to the signal ratio;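 also: 0% = DMSO basal wells and 100% = rosiglitazone at 2 µM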)
In short: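 Ratiometric blue/green fluorescence (405 nm excitation; 460 and 530 nm emission) from CCF4-loaded HEK293 reporter cells serves as signal. Exposure to test compounds lasts 16 h at 37 C in medium containing 1% charcoal/dextran-treated serum.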

[15] = target: Vitamin D3 receptor (Homo sapiens) (UniProt P11473); experiment: qHTS assay for small molecule antagonists of vitamin D receptor signaling (AID 588541); also: potency is read from the fitted curve at half-maximal effect
In short: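 VDR-UAS-bla HEK293T cells in 2% charcoal-stripped FBS were stimulated with 1-alpha,25-dihydroxyvitamin D3 (3 nM final) plus compound for 16 h at 37 C. The beta-lactamase CCF4 readout was normalized to 50 nM agonist and DMSO, and Hill fits gave IC50.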

[16] = qHTS assay for small molecule antagonists of retinoid X receptor alpha signaling (AID 588546; active = well fitted inhibition curve with a large enough effect in the signal ratio, with a control signal flat, not every such curve was filed as active; the % refers to the signal ratio; also: potency is read from the fitted curve at half-maximal effect;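 as to max response: cells stimulated with 9-cis-retinoic acid as agonist; % is scaled to controls: 0 for no effect and ±100 for the full control effect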); settings: HEK293T RXRa-UAS-bla, beta-lactamase ratio, antagonist mode; measured here: W530 green channel, cytotoxicity proxy
In short: (§2)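 Beta-lactamase reporter inhibition, read as CCF4 fluorescence ratio (ex 405, em 460/530 nm) after 2 h at RT. HEK293T UAS-bla cells, 2500/well, were stimulated with 9-cis-RA at 500 or 100 nM final alongside test compound for 18 h at 37 C.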

[17] = target: Retinoic acid receptor RXR-alpha (Homo sapiens) (UniProt P19793); experiment: as above; settings: HEK293T RXRa-UAS-bla, beta-lactamase ratio, antagonist mode
In short: as §2

[18] = target: Thyroid hormone receptor beta (Homo sapiens) (UniProt P10828); experiment: qHTS assay for small molecule antagonists of thyroid hormone receptor beta signaling (AID 588547; active = well fitted inhibition curve with a large enough effect in the signal ratio, with a control signal flat, not every such curve was filed as active; the % refers to the signal ratio; also: potency is read from the fitted curve at half-maximal effect;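 as to activity change % (negative = inhibition): cells stimulated with 0.4 nM T3 agonist during compound exposure; series mostly up to about 77 µM; % is scaled to controls: 0 for no effect and ±100 for the full control effect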); settings: TR-UAS-bla HEK293, beta-lactamase ratio, antagonist mode, 18 h
In short: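 TR-UAS-bla GripTite HEK293 cells in 2% charcoal/dextran FBS medium; compounds 0.59 nM to 92 uM with T3 at 0.4nM final, 18 h at 37 C. Beta-lactamase read by CCF4 fluorescence (460/530 nm); Hill fits gave IC50 and efficacy.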

[19] = qHTS assay for small molecule agonists of the antioxidant response element (ARE) signaling pathway (AID 651741; active = well fitted activation curve with a large enough effect in the signal ratio; the % refers to the signal ratio; also: potency is read from the fitted curve at half-maximal effect; as to activation: % of control where 0% means no effect)
In short: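 CellSensor ARE-bla HepG2 cells (2,000/well) carrying ARE-driven beta-lactamase, exposed 16 h at 37 C. LiveBLAzer B/G FRET substrate added for 2 h at room temperature; fluorescence intensity read.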

[20] = qHTS assay for small molecule activators of the p53 signaling pathway (AID 651743; active = well fitted activation curve with a large enough effect in the signal ratio, not every such curve was filed as active; the % refers to the signal ratio; also: potency is read from the fitted curve at half-maximal effect; as to activation: series mostly up to about 92 µM; % of control where 0% means no effect); settings: HCT-116 p53RE-bla, beta-lactamase FRET ratio, 16 h; activation: stronger effect = higher value
In short: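 p53RE-bla HCT-116 cells carrying a beta-lactamase reporter under p53 response elements were exposed to compounds for 16 hours at 37 C. Reporter activity read as fluorescence after 2 hours at room temperature with LiveBLAzer B/G FRET substrate.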

[21] = qHTS assay for small molecule agonists of the antioxidant response element (ARE) signaling pathway measured by Nrf2-dependant transcriptional activity - cell viability counter screen (AID 720653; active = well fitted curve in the direction sought with a large enough effect in the repeat runs; an effect the other way counts as inactive or inconclusive; also: potency is read from the fitted curve at half-maximal effect; as to max response: % is scaled to controls: 0 for no effect and ±100 for the full control effect); settings: ARE-bla HepG2 viability, CellTiter-Glo ATP luminescence, 16 h; max response: stronger effect = lower value
In short: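 ARE-bla HepG2 cells treated with compounds for 16 h at 37C; this counter screen measures viability as intracellular ATP by CellTiter-Glo luminescence after 30 min at room temperature.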

[22] = target: Nuclear receptor subfamily 1 group I member 2 (Rattus norvegicus) (UniProt Q9R1A7); experiment: qHTS assay for small molecule activators of the rat pregnane X receptor (rPXR) signaling pathway (AID 651751; call rule not given here; also: 0% is about no effect); settings: rPXR reporter cells, luciferase (One-Glo), 24 h
[23] = qHTS assay for small molecule activators of the human pregnane X receptor (PXR) signaling pathway (AID 720659; call rule not given here; also: 0% is about no effect)
[24] = qHTS assay for small molecule activators of the nuclear factor-kappa B (NF-kB) signaling pathway (AID 651749; active = well fitted activation curve with a large enough effect in the signal ratio; the % refers to the signal ratio; also: series mostly up to about 77 µM; % of control where 0% means no effect); settings: NF-kB-bla ME-180 cells, beta-lactamase FRET ratio, 16 h; activation: stronger effect = higher value
In short: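 NF-kB-bla ME-180 cells carrying a beta-lactamase reporter under an NF-kB response element, 2,000 cells/well, exposed to compound for 16 hr at 37C; FRET-based beta-lactamase fluorescence read-out of pathway activation.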

[25] = qHTS assay for cell viability of HEK293 cells (AID 743288; active = well fitted curve in the direction sought with a large enough effect; an effect the other way counts as inactive or inconclusive; also: nearly all actives have a fitted effect of over 50% in size; also: potency is read from the fitted curve at half-maximal effect; as to max response: % is scaled to controls: 0 for no effect and ±100 for the full control effect); settings: ATP luminescence (CellTiter-Glo), 18 h; max response: stronger effect = lower value
In short: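 Environmental chemicals tested in qHTS format against parental HEK293 cells; 18 h treatment, 37 C; read-out ATP luminescence (CellTiter-Glo), 30 min RT development.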

Sequence of Peroxisome proliferator-activated receptor alpha (Homo sapiens) (Q07869 whole entry, looked up, the tested form may be a part): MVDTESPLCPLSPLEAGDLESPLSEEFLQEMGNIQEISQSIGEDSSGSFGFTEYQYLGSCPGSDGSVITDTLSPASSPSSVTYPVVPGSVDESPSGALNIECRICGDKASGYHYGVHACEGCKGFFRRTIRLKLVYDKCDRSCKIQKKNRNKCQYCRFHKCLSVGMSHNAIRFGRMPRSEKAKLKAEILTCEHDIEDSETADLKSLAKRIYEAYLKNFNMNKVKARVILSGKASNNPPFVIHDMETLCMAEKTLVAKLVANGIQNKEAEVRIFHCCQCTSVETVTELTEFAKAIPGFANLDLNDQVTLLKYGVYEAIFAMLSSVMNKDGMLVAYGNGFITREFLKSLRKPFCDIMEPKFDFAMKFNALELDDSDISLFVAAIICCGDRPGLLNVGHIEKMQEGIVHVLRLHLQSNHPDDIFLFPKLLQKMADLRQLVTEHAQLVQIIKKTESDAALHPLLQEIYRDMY
Sequence of Vitamin D3 receptor (Homo sapiens) (P11473 whole entry, looked up): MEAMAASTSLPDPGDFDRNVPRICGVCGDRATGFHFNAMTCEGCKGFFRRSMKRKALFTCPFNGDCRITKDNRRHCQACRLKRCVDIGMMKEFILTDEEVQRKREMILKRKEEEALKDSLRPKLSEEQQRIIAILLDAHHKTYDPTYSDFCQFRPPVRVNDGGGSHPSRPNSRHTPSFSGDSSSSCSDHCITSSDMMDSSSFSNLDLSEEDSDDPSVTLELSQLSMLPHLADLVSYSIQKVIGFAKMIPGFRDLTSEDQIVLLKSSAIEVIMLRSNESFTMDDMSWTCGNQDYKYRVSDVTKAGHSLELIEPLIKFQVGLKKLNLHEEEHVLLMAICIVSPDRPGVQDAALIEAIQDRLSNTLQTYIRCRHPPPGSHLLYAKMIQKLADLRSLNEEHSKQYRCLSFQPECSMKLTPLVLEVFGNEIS
Sequence of Peroxisome proliferator-activated receptor delta (Homo sapiens) (Q03181 whole entry, looked up): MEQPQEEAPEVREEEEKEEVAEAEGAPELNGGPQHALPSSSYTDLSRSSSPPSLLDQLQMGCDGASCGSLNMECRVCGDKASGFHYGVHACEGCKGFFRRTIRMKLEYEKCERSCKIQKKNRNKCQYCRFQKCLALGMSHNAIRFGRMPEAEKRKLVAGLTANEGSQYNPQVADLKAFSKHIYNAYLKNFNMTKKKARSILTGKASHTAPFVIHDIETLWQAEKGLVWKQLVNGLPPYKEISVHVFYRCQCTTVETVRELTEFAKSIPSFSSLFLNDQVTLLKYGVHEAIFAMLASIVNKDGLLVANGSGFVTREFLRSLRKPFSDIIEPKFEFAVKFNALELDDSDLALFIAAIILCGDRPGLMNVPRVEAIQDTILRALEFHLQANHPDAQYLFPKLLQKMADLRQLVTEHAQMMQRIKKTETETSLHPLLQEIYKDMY
Sequence of Retinoic acid receptor RXR-alpha (Homo sapiens) (P19793 whole entry, looked up): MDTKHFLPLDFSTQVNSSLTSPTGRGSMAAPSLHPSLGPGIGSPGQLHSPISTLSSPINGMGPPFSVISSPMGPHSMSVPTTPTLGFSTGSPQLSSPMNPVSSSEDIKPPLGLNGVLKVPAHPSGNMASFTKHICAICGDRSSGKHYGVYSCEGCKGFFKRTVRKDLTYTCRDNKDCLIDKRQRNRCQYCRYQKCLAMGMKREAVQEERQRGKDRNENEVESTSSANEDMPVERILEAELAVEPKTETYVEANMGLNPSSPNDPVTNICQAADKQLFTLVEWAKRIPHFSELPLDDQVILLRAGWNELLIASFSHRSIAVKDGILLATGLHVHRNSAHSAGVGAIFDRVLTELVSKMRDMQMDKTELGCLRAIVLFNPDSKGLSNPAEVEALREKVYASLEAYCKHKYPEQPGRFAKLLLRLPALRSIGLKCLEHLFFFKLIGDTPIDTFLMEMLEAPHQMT
Sequence of Glucocorticoid receptor (Homo sapiens) (P04150 whole entry, looked up): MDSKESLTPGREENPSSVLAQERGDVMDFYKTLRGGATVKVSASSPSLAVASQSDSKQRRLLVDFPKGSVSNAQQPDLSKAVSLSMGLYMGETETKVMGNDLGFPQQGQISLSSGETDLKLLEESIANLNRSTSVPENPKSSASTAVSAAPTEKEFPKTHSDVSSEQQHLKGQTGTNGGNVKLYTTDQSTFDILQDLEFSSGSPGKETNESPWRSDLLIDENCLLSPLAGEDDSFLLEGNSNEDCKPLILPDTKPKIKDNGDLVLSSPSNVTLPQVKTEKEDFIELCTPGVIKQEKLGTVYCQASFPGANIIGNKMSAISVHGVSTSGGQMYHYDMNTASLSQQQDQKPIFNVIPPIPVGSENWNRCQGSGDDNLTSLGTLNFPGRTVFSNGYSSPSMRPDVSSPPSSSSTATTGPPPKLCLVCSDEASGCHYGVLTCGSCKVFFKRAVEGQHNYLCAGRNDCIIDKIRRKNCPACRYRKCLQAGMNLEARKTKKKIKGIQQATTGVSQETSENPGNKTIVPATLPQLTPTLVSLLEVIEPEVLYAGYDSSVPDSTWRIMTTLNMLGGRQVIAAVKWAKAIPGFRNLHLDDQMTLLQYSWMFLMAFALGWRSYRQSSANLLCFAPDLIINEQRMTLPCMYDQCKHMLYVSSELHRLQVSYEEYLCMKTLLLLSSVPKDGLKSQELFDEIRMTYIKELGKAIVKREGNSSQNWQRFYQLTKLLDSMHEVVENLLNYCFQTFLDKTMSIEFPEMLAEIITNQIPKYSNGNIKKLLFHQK
Sequence of Bile acid receptor (Homo sapiens) (Q96RI1 whole entry, looked up): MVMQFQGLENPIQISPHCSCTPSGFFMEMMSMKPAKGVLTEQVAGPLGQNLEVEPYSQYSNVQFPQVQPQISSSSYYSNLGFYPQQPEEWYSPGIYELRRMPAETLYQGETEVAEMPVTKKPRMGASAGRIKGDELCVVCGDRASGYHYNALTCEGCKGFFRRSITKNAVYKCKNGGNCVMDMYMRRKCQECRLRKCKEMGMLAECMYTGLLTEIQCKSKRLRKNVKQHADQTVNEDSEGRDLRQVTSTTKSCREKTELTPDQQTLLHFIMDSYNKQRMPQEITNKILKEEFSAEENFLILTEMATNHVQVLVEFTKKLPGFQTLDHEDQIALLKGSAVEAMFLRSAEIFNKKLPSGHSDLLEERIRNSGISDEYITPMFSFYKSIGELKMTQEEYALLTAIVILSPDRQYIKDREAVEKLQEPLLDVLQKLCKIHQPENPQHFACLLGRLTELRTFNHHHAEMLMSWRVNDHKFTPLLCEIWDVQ
Sequence of Nuclear receptor subfamily 1 group I member 2 (Rattus norvegicus) (Q9R1A7 whole entry, looked up): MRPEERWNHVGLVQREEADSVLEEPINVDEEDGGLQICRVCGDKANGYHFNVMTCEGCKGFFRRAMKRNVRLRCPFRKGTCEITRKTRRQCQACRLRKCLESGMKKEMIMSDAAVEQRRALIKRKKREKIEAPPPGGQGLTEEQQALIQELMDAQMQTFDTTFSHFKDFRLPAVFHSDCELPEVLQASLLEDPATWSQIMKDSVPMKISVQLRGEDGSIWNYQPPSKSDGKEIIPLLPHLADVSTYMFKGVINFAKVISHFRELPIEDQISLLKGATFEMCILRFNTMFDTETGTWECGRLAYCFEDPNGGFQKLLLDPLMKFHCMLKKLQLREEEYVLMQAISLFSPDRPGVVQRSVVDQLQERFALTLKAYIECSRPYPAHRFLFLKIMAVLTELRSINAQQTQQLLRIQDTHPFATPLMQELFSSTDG
Sequence of Thyroid hormone receptor beta (Homo sapiens) (P10828 whole entry, looked up): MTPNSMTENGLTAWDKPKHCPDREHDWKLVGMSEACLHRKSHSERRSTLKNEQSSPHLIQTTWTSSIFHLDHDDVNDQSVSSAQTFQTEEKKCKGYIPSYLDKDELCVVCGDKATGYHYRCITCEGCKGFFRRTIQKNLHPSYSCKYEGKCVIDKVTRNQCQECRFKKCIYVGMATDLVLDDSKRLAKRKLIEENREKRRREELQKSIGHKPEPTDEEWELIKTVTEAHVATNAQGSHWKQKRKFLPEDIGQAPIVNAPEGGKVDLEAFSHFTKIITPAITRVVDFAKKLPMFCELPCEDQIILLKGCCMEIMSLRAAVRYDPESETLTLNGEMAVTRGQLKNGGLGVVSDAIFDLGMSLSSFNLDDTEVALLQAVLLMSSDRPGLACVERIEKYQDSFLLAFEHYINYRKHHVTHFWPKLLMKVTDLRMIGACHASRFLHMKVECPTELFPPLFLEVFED
Sequence of Peroxisome proliferator-activated receptor gamma (Homo sapiens) (P37231 whole entry, looked up): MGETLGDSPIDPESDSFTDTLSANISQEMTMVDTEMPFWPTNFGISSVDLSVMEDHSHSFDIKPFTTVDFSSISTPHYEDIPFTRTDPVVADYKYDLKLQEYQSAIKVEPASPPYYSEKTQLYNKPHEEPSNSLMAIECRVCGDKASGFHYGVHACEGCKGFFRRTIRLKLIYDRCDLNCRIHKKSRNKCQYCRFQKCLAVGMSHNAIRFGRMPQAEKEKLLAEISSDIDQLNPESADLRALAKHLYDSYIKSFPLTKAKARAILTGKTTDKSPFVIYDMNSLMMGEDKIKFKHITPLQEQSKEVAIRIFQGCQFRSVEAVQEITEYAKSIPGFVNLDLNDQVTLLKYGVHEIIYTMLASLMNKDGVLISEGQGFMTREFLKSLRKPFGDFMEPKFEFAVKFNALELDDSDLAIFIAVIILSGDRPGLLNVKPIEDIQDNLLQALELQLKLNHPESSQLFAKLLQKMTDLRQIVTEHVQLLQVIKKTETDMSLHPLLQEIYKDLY

CSC1=N[C@@](C)(c2ccccc2)C(=O)N1Nc1ccccc1
inactive: activation [1] 1.54% | activation [2] 0.812% | outcome [3] | outcome [4] | Potency [6] | Potency [7] | activation [8] -5.24% | max response [9] -0.163% | Potency [10] | Potency [11]
25.5%: max response [5]

CCCCCCCCCCCCN(C)C
-10.4%: max response [5]
-18.8%: max response [12]
inactive: activation [1] 2.94% | activation [2] -15.1% | outcome [3] | Potency [13] | Potency [14] | Potency [15] | outcome [4] | Potency [6] | Potency [7] | max response [17] -14.3% | activity change % (negative = inhibition) [18] -6.18% | Potency [19] | activation [20] 0.386% | activation [8] -2.66% | max response [9] -1.36% | Potency [10] | max response [21] -0.69% | Potency [11] | max response [22] -0.417% | outcome [23]
1.32%: max response [16]

CC[C@H]1CCCC(O[C@H]2CC[C@H](N(C)C)[C@@H](C)O2)[C@@H](C)C(=O)C2=C[C@@H]3[C@@H](C=C[C@@H]4C[C@@H](O[C@@H]5O[C@@H](C)[C@H](OC)[C@@H](OC)[C@H]5OC)C[C@@H]34)[C@@H]2CC(=O)O1 (stereo partly specified)
inactive: activation [1] 3.6% | activation [2] -4.34% | Potency [7] | activity change % (negative = inhibition) [18] -5.92% | activation [20] -4.77% | activation [24] -0.423% | activation [8] -0.354% | max response [9] -2.17% | Potency [10] | max response [21] 3.99% | max response [25] -1.89% | Potency [11] | max response [22] -7.6% | outcome [23]
active: Potency [19] 48.6 µM

COC(=O)N(OC)c1ccccc1COc1ccn(-c2ccc(Cl)cc2)n1
-0.714%: max response [16]
-23.9%: max response [5]
active: Potency [17] 3.16 µM | Potency [18] 6.31 µM | Potency [19] 5.45 µM | Potency [20] 5.01 µM
inactive: activation [1] 11.5% | activation [2] -3.13% | outcome [4] | Potency [6] | Potency [7] | activation [8] 10.6% | max response [9] -0.36% | Potency [10] | max response [21] -16.5% | max response [22] -12.5% | outcome [23]

CCC[CH2][Sn]([CH2]CCC)([CH2]CCC)[O][Sn]([CH2]CCC)([CH2]CCC)[CH2]CCC
inactive: activation [1] 0.0431% | activation [2] 3.22% | activation [8] 0.111% | max response [9] 5.55%
-23.3%: max response [5]
active: Potency [15] 22.4 µM | Potency [6] 355 nM | Potency [21] 22.4 µM | Potency [25] 31.6 µM | Potency [11] 22.4 µM
